Laboratory results published in PubChem BioAssay AID1159580 (chemical genetic matrix, 2015).
“And” between values parts separate entries of the source, which are not always exact repeats. Equal entries are not always repeated. In all, about 5,500 compounds went through this assay and about 2,000 (36%) were called active. Not shown: some 18% with an inconclusive outcome. Cut-off read from the data, not from the text of the source: active = normalized growth mostly below about 0.91 (no sharp cut-off); inconclusive = no clear call, values can overlap the other calls; inactive = mostly above about 0.92. The list shows a part of the results.

Assay: chemical genetic growth profiling, strain panel (AID 1159580);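 note: tested at 20 µM; growth read once vehicle control cultures reached saturation at 30 °C; 1 = growth at the plate median or of vehicle wells; lower values mean less growth of the strain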
Details: S. cerevisiae deletion strains, growth OD

Measured: normalized growth

O=C1C=C(O)c2ccccc2C1=O
inactive: locus YAL013W, strain DEP1, hits give low values 0.969 | locus YAL026C, strain drs2, hits give low values 0.938 | locus YAL030W, strain snc1, hits give low values 0.959 | locus YBL061C, strain skt5, hits give low values 0.956 | locus YBR009C, strain hhf1, hits give low values 0.948 | locus YBR021W, strain FUR4, hits give low values 1.05 | locus YBR023C, strain chs3, hits give low values 0.95 | locus YBR171W, strain sec66, hits give low values 0.952 | locus YBR229C, strain ROT2, hits give low values 0.979 | locus YBR231C, strain swc5, hits give low values 0.932 | locus YBR279W, strain paf1, hits give low values 0.953 | locus YCL011C, strain gbp2, hits give low values 0.925 | locus YCL016C, strain dcc1, hits give low values 0.95 | locus YCL029C, strain bik1, hits give low values 0.971 | locus YCL061C, strain MRC1, hits give low values 0.93 | locus YCL069W, strain vba3, hits give low values 0.963 | locus YCR088W, strain abp1, hits give low values 0.934 | locus YDL005C, strain med2, hits give low values 0.947 | locus YDL035C, strain GPR1, hits give low values 1.01 | locus YDL040C, strain nat1, hits give low values 0.966 | locus YDL074C, strain BRE1, hits give low values 1.03 | locus YDL101C, strain DUN1, hits give low values 0.971 | locus YDL134C, strain PPH21, hits give low values 0.968 | locus YDL185W, strain tfp1, hits give low values 0.907 | locus YDL192W, strain arf1, hits give low values 0.958 | locus YDR001C, strain nth1, hits give low values 0.944 | locus YDR069C, strain doa4, hits give low values 0.912 | locus YDR101C, strain arx1, hits give low values 0.978 | locus YDR150W, strain NUM1, hits give low values 0.972 | locus YDR162C, strain NBP2, hits give low values 0.882 | locus YDR195W, strain ref2 0.995 | locus YDR297W, strain sur2, hits give low values 0.931 | locus YDR318W, strain mcm21, hits give low values 0.928 | locus YDR335W, strain msn5, hits give low values 0.94 | locus YDR388W, hits give low values 0.966 | locus YDR392W, strain spt3, hits give low values 0.796 | locus YDR502C, strain sam2, hits give low values 0.941 | locus YEL003W, strain gim4, hits give low values 0.925 | locus YEL037C, strain rad23, hits give low values 0.944 | locus YEL061C, strain CIN8 (second series), hits give low values 0.948 | locus YEL061C, strain CIN8, hits give low values 0.966 | locus YER015W, strain faa2, hits give low values 0.94 | locus YER016W, strain bim1, hits give low values 0.957 | locus YER110C, hits give low values 0.955 | locus YER111C, strain swi4, hits give low values 0.965 | locus YER155C, strain BEM2 (second series), hits give low values 0.954 | locus YER155C, strain BEM2, hits give low values 0.957 | locus YER167W, strain BCK2, hits give low values 0.98 | locus YGL078C, strain dbp3, hits give low values 1.01 | locus YGL086W, strain mad1, hits give low values 0.976 | locus YGL167C, strain pmr1, hits give low values 0.948 | locus YGL173C, strain kem1, hits give low values 0.942 | locus YGL227W, strain vid30, hits give low values 0.977 | locus YGL240W, strain doc1, hits give low values 0.89 | locus YGL248W, strain PDE1, hits give low values 0.966 | locus YGL253W, strain hxk2, hits give low values 0.924 | locus YGR078C, strain PAC10, hits give low values 0.963 | locus YGR135W, strain pre9, hits give low values 0.973 | locus YGR252W, strain gcn5, hits give low values 1.03 | locus YHR013C, strain ard1, hits give low values 0.963 | locus YHR027C, strain rpn1, hits give low values 0.935 | locus YHR030C, strain SLT2, hits give low values 0.963 and 0.867 | locus YHR079C, strain IRE1 (second series), hits give low values 0.981 | locus YHR094C, strain hxt1, hits give low values 1 | locus YHR129C, strain ARP1, hits give low values 0.988 | locus YHR142W, strain chs7, hits give low values 0.93 | locus YHR200W, strain rpn10, hits give low values 0.962 | locus YIL066C, strain RNR3, hits give low values 0.972 | locus YIL073C, strain SPO22, hits give low values 0.992 | locus YIL125W, strain kgd1, hits give low values 0.962 | locus YIR030C, strain dcg1, hits give low values 0.972 | locus YJL092W, strain hpr5, hits give low values 0.934 | locus YJL095W, strain BCK1 (second series), hits give low values 0.931 | locus YJL095W, strain BCK1, hits give low values 0.949 and 0.923 | locus YJL115W, strain asf1, hits give low values 0.938 | locus YJL129C, strain trk1, hits give low values 0.967 | locus YJL134W, strain LCB3, hits give low values 0.967 | locus YJL154C, strain vps35, hits give low values 0.933 | locus YJL166W, strain qcr8, hits give low values 0.92 | locus YJL168C, strain set2, hits give low values 0.955 | locus YJL187C, strain SWE1 (second series), hits give low values 0.957 | locus YJL187C, strain SWE1, hits give low values 0.946
active: locus YAL021C, strain ccr4, hits give low values 0.905 | locus YDR137W, strain rgp1, hits give low values 0.683 | locus YDR159W, strain sac3, hits give low values 0.802 | locus YDR334W, strain swr1, hits give low values 0.884 | locus YFR010W, strain ubp6, hits give low values 0.896 | locus YHR079C, strain IRE1, hits give low values 0.774 | locus YJL164C, strain tpk1, hits give low values 0.913
